Compounds with a hit are over-represented: about 15% of the library has one in this group of screens.
TDP1 cell CPT: DT40-hTDP1 cell growth loss with CPT; chicken DT40 Tdp1-/-;hTDP1 cells + 20 nM CPT, ATP luminescence, 48 h; 420,000 tested, 12% active; Potency, µM (highest dose often 46.2 µM), inactives show at the top dose activity change, negative = growth inhibition, hits mostly inhibitors; further: nearly all actives have a fitted effect of over 55% in size
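Chicken DT40 Tdp1-/- cells stably complemented with human TDP1 were seeded at 400 cells/well in medium containing 20 nM camptothecin, exposed to pin-transferred compounds, and grown at 37 °C for at least 48 hr. Viability was read as ATP luminescence.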
12-LOX inh: ALOX12 (human) lipoxygenase inhibition; P18054; purified 12hLO, xylenol orange hydroperoxide absorbance; Potency, µM (titrated, usually from 108 µM), for the others: at the highest dose activity change, negative = inhibition, actives largely listed as inhibitors; 580,000 tested, 1.1% active; AID 1671190
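Purified human 12hLO at 150 nM in 25 mM Hepes, 0.01% Triton X-100, pH 7.0, preincubated 15 min at room temperature with compound. Reaction started with 40 uM arachidonic acid, 30 min at room temperature. Hydroperoxide measured by Fe-xylenol orange, 573/405 nm absorbance ratio.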
TDP1 cell noCPT: qHTS for Inhibitors of human tyrosyl-DNA phosphodiesterase 1 (TDP1): qHTS in cells in absence of CPT. DT40 Tdp1-/- hTDP1 cells, no CPT, ATP luminescence, 48 h. Potency, µM (doses to about 46.2 µM), for inactives: at the highest dose activity change, negative = growth inhibition, actives largely listed as inhibitors. 420,000 tested, 15% active. AID 686978, 2013; further: nearly all actives have a fitted effect of over 55% in size
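Stably hTDP1-transfected Tdp1-null chicken DT40 cells were treated with library compounds minus camptothecin and grown for at least 48 hr at 37 °C, after which cellular ATP was quantified by luminescence.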
ELG1 DNA repair: blocks ELG1-dependent DNA repair in HEK293T cells; 330,000 tested, 2.3% active; Potency, µM (series often up to 46.1 µM), without a hit: at the highest dose activity change, negative = inhibition, hits mostly inhibitors; AID 504467; HEK293T ELG1-luciferase reporter, luminescence, 16 h; DNA damage induced by 5-fluorouridine; further: nearly all actives have a fitted effect of over 55% in size
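Reporter activity after DNA damage by 5-fluorouridine is monitored. Compound-treated cells incubate 16 hr at 37 °C, then ONE-Glo is added for 30 min before luminescence reading.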
VP16 counter: counter-screen for ROR gamma inhibitors: Gal4-VP16 reporter; 310,000 tested, 3.5% active; Potency, µM (doses to about 53.6 µM), inactives show at the top dose activity, negative = inhibition, actives largely listed as inhibitors; Drosophila S2 Gal4-VP16 UAS-luciferase, luminescence, 20 h; AID 2546;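 further: Gal4-VP16 expression switched on by copper sulfate through the metallothionein promoter; nearly all actives have a fitted effect of over 50% in size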
RORgamma inh: ROR gamma (mouse) transcription inhibition. P51450. Drosophila S2 Gal4-RORgamma UAS-luciferase reporter, 20 h. Potency, µM (series often up to 53.6 µM), inactives show at the top dose activity change, negative = inhibition, usual class: inhibitors. 310,000 tested, 5.4% active; further: nearly all actives have a fitted effect of over 60% in size
Target sequence (P51450 whole entry, looked up, the tested form may be a part): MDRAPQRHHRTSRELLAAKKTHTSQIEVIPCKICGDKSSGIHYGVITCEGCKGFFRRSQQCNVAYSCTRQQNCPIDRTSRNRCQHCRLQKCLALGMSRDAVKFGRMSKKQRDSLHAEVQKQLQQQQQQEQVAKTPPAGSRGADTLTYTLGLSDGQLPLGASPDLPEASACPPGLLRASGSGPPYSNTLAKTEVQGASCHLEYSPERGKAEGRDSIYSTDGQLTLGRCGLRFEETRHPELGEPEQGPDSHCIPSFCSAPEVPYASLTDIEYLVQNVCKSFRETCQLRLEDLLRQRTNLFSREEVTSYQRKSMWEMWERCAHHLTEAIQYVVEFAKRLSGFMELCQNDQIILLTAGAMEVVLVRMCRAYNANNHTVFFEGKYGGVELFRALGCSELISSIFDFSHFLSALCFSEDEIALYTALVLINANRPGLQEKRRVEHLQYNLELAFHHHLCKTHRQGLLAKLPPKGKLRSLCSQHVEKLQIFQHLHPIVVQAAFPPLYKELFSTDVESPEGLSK
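Compounds are pin-transferred onto Drosophila Schneider cells expressing a copper-inducible Gal4–ROR gamma transactivation domain fusion. After 1 hr, copper sulfate is added to 700 uM final; luciferase is read 20 hr later.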
The depositor's hits bear a star; ? = inconclusive; / = no result given; ! = not active in a repeat; [ ] = dose if it differs, or a comment. The call rests on the fitted dose curve; in most records, active means well fitted curve in the direction sought with a large enough effect; inconclusive means small, poorly fitted or top-dose-only effect, or another doubt; inactive means no such curve, though single readings can be large; an effect the other way counts as inactive or inconclusive. On the % scale 0 is the no-effect control and ±100 the full control effect; potency means the concentration at half of the fitted maximal effect.

SMILES	TDP1 cell CPT	12-LOX inh	TDP1 cell noCPT	ELG1 DNA repair	VP16 counter	RORgamma inh
Cc1cccc(/C=C/C(=O)c2ccc([N+](=O)[O-])o2)c1	0.58µM*	?	0.65µM*	?	/	/
O=C(CSc1nc2nc3c(cc2c(=O)n1-c1ccccc1)CCCC3)Nc1ccccc1	?	-76%	?	?	-1%	-19%
O=C1Nc2cnccc2C2(CCN(C(=O)OCc3ccccc3)C2)O1 (stereo not drawn)	/	35%	/	/	/	/
CCOCCn1c(=O)c2c(nc3n2CCN3c2ccc(CC)cc2)n(C)c1=O	15µM*	3%	?	/	/	/
CC(C)C(=O)/C(C#N)=C\c1ccc(OCc2ccccc2F)cc1	/	6%	/	/	/	/
CCc1ccc(C(=O)NC2CCN(c3cn[nH]c(=O)c3)CC2)cc1	/	-4%	/	/	/	/
Cc1ccc(NC(=O)CCc2ncc(-c3ccc(C)c(C)c3)o2)c(O)c1	/	6%	/	/	/	/
COc1ccc2[nH]c(C(=O)N(C)Cc3ccccc3)c(C)c2c1	?	0%	?	?	0%	?
CCC1(N2CCN(S(=O)(=O)c3cc(F)ccc3C)CC2)CCN(C(=O)NC)C1 (stereo not drawn)	/	-21%	/	/	/	/
O=C(CSc1ncc(CO)n1Cc1ccccc1)Nc1nc2ccccc2s1	21µM*	-7%	16µM*	/	/	/
O=C(NCc1ccccc1CN1CCCC1)c1cc2ccccc2o1	-18%	0%	-1%	-1%	/	/
O=C(Nc1ccccc1)N(Cc1c[nH]c2ccccc12)C1CCCCCC1	12µM*	-17%	18µM*	/	/	/
COc1ccc(NC(=O)CC2C(=O)N(c3ccc(C)cc3)C(=O)N2Cc2ccc(C)cc2)cc1 (stereo not drawn)	-10%	-21%	?	/	/	/
O=C(C[C@@H]1C/C=C\C[C@H](NC(=O)OCC2c3ccccc3-c3ccccc32)C(=O)OC[C@H]2CCCN2C1=O)N[C@H](CO)Cc1ccccc1	4.6µM*	?	5.2µM*	?	/	/
CC1(Cc2cc(Cl)ccc2C(F)(F)F)C(=O)Nc2ccc(S(=O)(=O)NC3CCCCC3)cc21 (stereo not drawn)	26µM*	?	?	/	/	/
Cc1cc(OC(C)C(=O)N(Cc2ccco2)C2CCS(=O)(=O)C2)cc(C)c1Cl (stereo not drawn)	?	/	21µM*	-6%	2%	0%
COc1ccccc1N1CCN(C(c2ccc(Cl)cc2)c2nnc(-c3cccc(F)c3)o2)CC1 (stereo not drawn)	?	6%	?	/	/	/
Cn1cccc1C(=O)N1CCC(c2[nH]ncc2Cc2ccccc2)CC1	/	3%	/	/	/	/
CC(C)CCn1c(COc2ccccc2)n[nH]c1=S	6%	16µM*!	12%	-15%	?	1.1µM*
Cc1onc(-c2ccccc2)c1C(=O)NC(=S)Nc1sc2c(c1C#N)CCC(C)C2 (stereo not drawn)	?	-25%	?	?	?	2.8µM*
Cc1ccccc1-c1cc(C(=O)N/N=C/c2cccnc2)c2ccccc2n1	?	0%	?	-11%	15%	17%
CCCOc1ccc(-c2nc3c(c(=O)[nH]c(=O)n3Cc3ccccc3)n2CCO)cc1OCC	?	0%	16µM*	-28%	3%	?
O=C(NNc1ccc([N+](=O)[O-])cc1)c1ccccc1Cl	-9%	-8%	-30%	4%	-16%	19%
CCOC(=O)c1cc(NC(=O)c2ccccc2)c(=O)oc1-c1ccccc1	?	-12%	?	0%	-4%	?
CCCCC(=O)Nc1sc2c(c1-c1nc3ccccc3s1)CCN(C(C)=O)C2	/	/	/	18µM*	?	?
SMILES	TDP1 cell CPT	12-LOX inh	TDP1 cell noCPT	ELG1 DNA repair	VP16 counter	RORgamma inh
COc1ccc2[nH]c3c(c2c1)CCN1C(=O)N([C@@H](C)C(=O)NCCc2ccc(F)cc2)C(=O)[C@]31C	23µM*	-6%	7.3µM*	-16%	16%	-1%
Cc1c(-n2nnnc2SC(C)c2ccccc2)c(=O)n(-c2ccccc2)n1C (stereo not drawn)	/	3%	/	/	/	/
COc1ccc(N2CCN(Cc3nc4ccccc4n3C)CC2)cc1	-18%	-2%	-16%	-8%	2%	13µM*
CCN(CC)S(=O)(=O)c1cc([N+](=O)[O-])ccc1N/N=C/c1cccs1	/	3%	/	/	/	/
COc1ccccc1C(=O)NC(=O)Nc1ccc(-n2nc(C(F)(F)F)cc2C(F)(F)F)cc1	?	?	15µM*	/	/	/
COCC(=O)N1CCCC(c2noc(COC)n2)C1 (stereo not drawn)	/	15%	/	/	/	/
CC(C)(C)NC(=O)C(c1ccc(-c2ccccc2)cc1)N(C[C@H]1CC[C@@H]([C@@H]2CC[C@H](CO)O2)O1)C(=O)c1ccc(-c2ccccc2)cc1 (stereo partly drawn)	?	/	15µM*	23µM*	/	/
Nc1c(-c2ccc(Cl)cc2)cnc2c(-c3ccccc3)cnn12	-25%	0%	-15%	?	-7%	22µM*
Cc1[nH]c2ccccc2c(=O)c1C(=O)/C=C/c1ccccc1	5.2µM*	-16%	2.3µM*	8.2µM*	5.6µM*	5.6µM*
COc1ccc(S(=O)(=O)NCc2ccc(C(=O)N3CCc4ccccc4C3)cc2)cc1	23µM*	-3%	23µM*	?	0%	42%
COc1ccc(C(=O)NCCn2cc(SCC(=O)NCCc3ccc(OC)c(OC)c3)c3ccccc32)cc1	18µM*	-10%	16µM*	/	/	/
CC1CCCN(C(=S)Nc2ccc(Nc3ccccc3)cc2)C1 (stereo not drawn)	10µM*	?	9.2µM*	?	?	11µM*
CCc1ccc(/C=C2\SC(=S)N(CCC(=O)NC3=NCCS3)C2=O)cc1	/	-1%	/	-5%	1%	-24%
Cc1ccc(C)c(/C=C/C(=O)c2cccc(O)c2)c1	/	-19%	/	/	/	/
CCN(C(=O)Cn1cnc2onc(-c3ccc(F)cc3)c2c1=O)c1ccc(OC)cc1	18µM*	?	12µM*	/	/	/
CN(C)CCNc1oc(-c2ccc(F)cc2)nc1C#N	/	23%	/	/	/	/
COc1ccc(-c2nnn(CC(=O)N(CC(=O)NC3CCCC3)c3ccccc3)n2)cc1OC	?	17%	15µM*	-9%	1%	17%
CC(OC(=O)C1CC1)C(=O)Nc1ccc([N+](=O)[O-])cc1Cl (stereo not drawn)	-4%	-5%	4%	?	10%	-2%
NC1CCCN(Cc2cccs2)C1 (stereo not drawn)	/	-6%	/	/	/	/
Cc1nnc(Sc2cc(C(=O)NC3CC3)c3ccccc3n2)s1	?	7%	7.3µM*	-17%	-9%	-3%
CC(=O)Oc1ccc(C(=O)Nc2ccc(C3(C#N)CCCC3)cc2)cc1	16µM*	0%	16µM*	?	0.4µM*	0.35µM*
